Bioassay records from PubChem BioAssay.
Mtb bLac sens: beta-lactam sensitization of Mtb H37Rv, H37Rv | hit rate 0.27% among 330,000 | AID 434955, 2010 | inhibition, % at 25 µM | M. tuberculosis H37Rv growth with meropenem, percent inhibition; call rule not given here;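 note: growth measured after seven days incubation then overnight dye step; 0% = bacteria only wells and 100% = bacteria with antibiotic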
RecA splice inh: Mtb RecA intein splicing inhibitors, primary screen, biochemical, fluorescence, HTS. AID 2221, 2009. cell-free RecA intein splicing. Protein RecA (Mycobacterium tuberculosis (strain ATCC 25618 / H37Rv)), P9WHJ3. hit rate 0.75% among 290,000. inhibition, % (concentration not given with the values); in the data active = inhibition above about 30%; inconclusive = no clear call, values can overlap the other calls;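 note: 0% = vehicle wells and 100% = reference inhibitor control wells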
Mtb UGM inh: M. tuberculosis UGM enzyme inhibitors, primary screen, biochemical, fluorescence polarization, single point. hit rate 0.06% among 320,000. UDP-galactopyranose mutase (Mycobacterium tuberculosis (strain ATCC 25618 / H37Rv)), …. inhibition, % at 10 µM. purified UGM, fluorescence polarization probe displacement; in the data active = inhibition above about 10%, passing the limit was not always enough; inconclusive = no clear call, values can overlap the other calls
Target sequence (P9WIQ1 whole entry, looked up): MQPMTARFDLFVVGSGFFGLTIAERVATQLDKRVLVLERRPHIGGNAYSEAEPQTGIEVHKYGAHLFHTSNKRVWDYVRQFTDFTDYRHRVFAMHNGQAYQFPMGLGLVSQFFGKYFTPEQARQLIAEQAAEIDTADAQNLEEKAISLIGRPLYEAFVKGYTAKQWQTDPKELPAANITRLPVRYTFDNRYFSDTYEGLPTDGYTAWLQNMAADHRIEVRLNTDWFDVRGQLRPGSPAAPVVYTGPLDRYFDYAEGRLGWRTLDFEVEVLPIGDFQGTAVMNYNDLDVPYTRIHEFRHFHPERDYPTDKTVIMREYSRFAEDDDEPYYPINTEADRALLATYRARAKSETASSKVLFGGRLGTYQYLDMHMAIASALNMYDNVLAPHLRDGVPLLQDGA
GDH-TPI counter: GDH-TPI coupling enzyme inhibitors, primary screen, artefact control for M. tuberculosis FBA inhibitor project, biochemical, absorbance, full deck. GDH-TPI coupled enzyme counterscreen, NADH absorbance. inhibition, % at 4.8 µM. hit rate 1.2% among 360,000; in the data active = inhibition above about 30%;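 note: 0% = DMSO wells and 100% = wells lacking the enzyme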
Rv3671c protease: Rv3671c serine protease inhibitors, primary screen, biochemical, fluorescence polarization, M. tuberculosis H37Rv; P9WHR9; inhibition, % at 5.96 µM; hit rate 0.048% among 320,000; in the data active = inhibition above about 38%;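 note: extracellular domain of Rv3671c used as enzyme; 0% = enzyme with DMSO and 100% = no enzyme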
FBA Mtb inh: Mtb FBA enzyme inhibitors, primary screen, biochemical, fluorescence, strain H37Rv. hit rate 2.3% among 360,000. inhibition, % at 1 µM. purified M. tuberculosis FBA, fluorescence read-out; in the data active = inhibition above about 27%;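 note: 0% = vehicle and 100% = reference inhibitor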
Numbers without * were called inactive; ? = inconclusive; . = no result shown; + = active, no number. Rows were chosen to be rich in hits. Some 4% of all compounds tested hit in one or more screens of this group.

SMILES	Mtb bLac sens	RecA splice inh	Mtb UGM inh	GDH-TPI counter	Rv3671c protease	FBA Mtb inh
COc1ccc(-n2c(C)cc(C(=O)CCl)c2C)cc1	98	34*	-1	3	6	4
CC(C)Cc1nnc(NC(=O)CCC(=O)NC2CCCCCC2)s1	-6	-2	0	9	-6	4
O=c1c2ccccc2nc(-c2ccccc2)n1-c1ccccc1O	3	-1	-1	2	-3	2
Cc1ccc(-c2nc3c(c(=O)c4ccccc4n3C)c(=O)n2Cc2ccco2)cc1	100	7	-3	32*	-2	3
CCCCOc1ccc(C2OC34CCCCC3C(C#N)(C#N)C2(C#N)C(=N)O4)cc1 (stereo unspecified)	-1	-114	2	-3	12	73*
CC(=O)Nc1ccc(-c2ccnc3c2CC(C)(C(=O)NCC2CC2)O3)cc1 (stereo unspecified)	.	.	.	2	.	12
COc1ccc(/C=N/N=C/c2ccc(OC)c(O)c2)cc1O	-7	-1	0	50*	-1	-2
Cc1ccc2[nH]c(=O)c(-c3noc(C(C)C)n3)cc2c1	-6	-1	0	10	-8	21
CCOC(=O)Cc1c(C)nc2c(-c3ccccc3)c(C)[nH]n2c1=O	51	-1	.	9	4	23
c1cncc(Nc2c3ccccc3nc3ccccc23)c1	3	-3	2	10	7	40*
CCc1ccc(C2=NN(c3ccc(S(N)(=O)=O)cc3)C(c3ccc(F)cc3)C2)cc1 (stereo unspecified)	97	-33	1	11	7	+
COc1cc(-c2nnc(-c3ccco3)o2)ccc1OCc1ccccc1	95	0	-1	8	-3	121*
CC[n+]1c(/C=C(/C)SC)sc2ccccc21	11	8	0	38*	-14	2
COc1cc(/C=N/NC(=O)c2ccc3c(c2)OCCO3)cc(Cl)c1O	?	-5	-2	29	-3	14
CC1(C)CC(=O)c2sc(NC(=O)C3COc4ccccc4O3)nc2C1 (stereo unspecified)	13	1	2	34*	-4	2
CCN(C(=O)C(C)Sc1nnc(-c2ccncc2)n1C)C1CCCCC1 (stereo unspecified)	-2	.	0	0	5	-3
COc1ccc(C2=NN(Cc3ccccc3)C3C(=O)NC(=O)C23)cc1 (stereo unspecified)	-13	2	0	1	3	-6
Cc1c(C(=O)Nc2ccc3c(c2)OCCO3)sc2ncnc(N3CCCCC3C)c12 (stereo unspecified)	91	2	-1	31*	-33	1
CN(Cc1ccccc1)C(=O)COC(=O)CCC(=O)c1ccc(Cl)cc1	-1	.	-2	8	6	0
O=C(NCc1cccc(C(F)(F)F)c1)c1csc([C@@H]2O[C@H](CO)[C@H](O)[C@H](O)[C@H]2O)n1	.	.	.	9	.	3
Cc1ccc(S(=O)(=O)N2CCC(C(=O)NC3CC(C)(C)NC(C)(C)C3)CC2)cc1C	-10	1	4	4	0	2
CC1(CNC(=O)C(=O)NCC2(C)CO2)CO1 (stereo unspecified)	.	.	.	4	.	-3
COc1ccc(-c2cnc3c(c2)C(=O)N([C@H](C)CO)C[C@@H](C)[C@@H](CN(C)C(=O)NC2CCCC2)O3)cc1	.	.	.	-5	.	-1
CCn1c(/C=C/c2ccccc2)nc2ccccc2c1=O	1	3	0	25	-4	-1
C/C(=N\NC(=O)c1ccc(NS(=O)(=O)c2cccs2)cc1)c1ccc(O)cc1O	-8	8	0	68*	30	1
SMILES	Mtb bLac sens	RecA splice inh	Mtb UGM inh	GDH-TPI counter	Rv3671c protease	FBA Mtb inh
COc1ccc(/C=N/Nc2cc(C)nc(N)n2)cc1	9	-7	0	35*	11	-1
CCCCCCN1C[C@H](O)[C@@H](n2cc(C3CC3)nn2)C[C@@H]1c1ccc(OC)cc1	.	.	.	19	.	1
O=C1C=C(C2OC(CO)C(O)C2O)C(=O)N1 (stereo unspecified)	.	.	.	4	.	4
COc1nccnc1NS(=O)(=O)c1ccc(N=Cc2c(C)[nH]n(-c3ccc(C)c(C)c3)c2=O)cc1	57	5	2	32*	-6	-1
Cc1cc(C)n(C(C)CNC(=O)c2ccc3c(c2)OCO3)n1 (stereo unspecified)	-4	.	-1	10	-13	0
O=C1c2ccccc2S(=O)(=O)c2cc(C(=O)N3CCN(C(=O)c4ccccc4)CC3)ccc21	9	-1	0	-3	-5	1
Cn1c(SCC(=O)NC2CCCc3ccccc32)nnc1C1CC1 (stereo unspecified)	.	.	.	-7	.	1
O=c1c2ccccc2nc(/C=C/c2ccccc2)n1CCCO	6	0	-1	35*	-7	1
CC(Sc1nccn1C)C(=O)c1c(N)n(C)c(=O)n(C)c1=O (stereo unspecified)	-5	0	0	6	5	0
CNC(=O)C1CN(C(=O)c2cccc(S(=O)(=O)N3c4ccccc4CC3C)c2)c2ccccc2O1 (stereo unspecified)	-13	.	0	5	-5	-1
CC(=O)c1cccc(-c2cnc3c(NC=O)cc(-c4ccc(F)cc4)cn23)c1	.	.	.	9	.	-2
Cc1ccc(C(=O)/C=C/Nc2ccccn2)cc1	-5	-3	3	33*	-2	0
Cc1ccc(N2CC(C(=O)NCc3n[nH]c(=O)c4ccccc34)CC2=O)cc1 (stereo unspecified)	-2	-3	-3	-4	-4	0
CC(C)N1CCC1(C)C(=O)Nc1cc(-c2ccccc2)nn1C (stereo unspecified)	.	.	.	11	.	2
COc1cc2cc(C(=O)NCCc3ccccc3)[nH]c2cc1OC	1	0	4	3	.	160*
COc1ccc(COC(=O)N/N=C(\C)CC(=O)Nc2ccc(Cl)cn2)cc1	1	45*	-1	6	12	4
COc1ccc(C(=O)N/N=C\C(C)=C\c2ccccc2)cc1OC	-2	4	4	51*	-4	-6
COCCSc1nc2sc3c(c2c(=O)n1-c1ccccc1)CCN(C)C3	.	2	1	31*	0	13
CCOC(=O)c1sc(NC(=O)CSc2nnc(Cc3ccccc3)o2)c(C#N)c1C	94	-2	2	27	-4	-3
COc1ccc(/C=N/NC(=O)c2[nH]c3ccc(Cl)cc3c2-c2ccccc2)c(C(=O)O)c1OC	3	-2	0	31*	-29	5
